These results are taken from PubChem BioAssay (NCATS).

Test [1] is described as follows: Drug repurposing screens with cells derived from glioblastoma tumor samples (AID 1345199). Further: nearly all actives have a fitted effect of over 40% in size. As to conditions: GBM patient neurospheres viability, ATP luminescence, 48 h. A digest of the protocol: (§1)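 Primary testing used CD133+ neurospheres from four GBM patients, seven concentrations, 48 h exposure and ATP-based viability; confirmation added three slower-growing patient lines.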

Another test concerns astro (control astrocytes). The description is as above. The following applies: viability, ATP luminescence, 48 h; series mostly up to 45.9 µM. A digest of the protocol:
as §1

Setting [2] is: at 21.3 µM (top of the series), tumour line A.
The mark [3] stands for this setting: at 45.9 µM (top of the series), tumour line B.
The mark [4] stands for this setting: at 45.9 µM (top of the series), tumour line D.
The mark [5] stands for this setting: at 46 µM (top of the series), tumour line A.
The mark [6] stands for this setting: at 46.1 µM (top of the series), tumour line C.
The mark [7] stands for this setting: at 20 µM (top of the series), tumour line C.
Setting [8] is: at 21.2 µM (top of the series), tumour line B.
The mark [9] stands for this setting: at 21.2 µM (top of the series), tumour line D.

Molecules are shown by their SMILES. Records with an inconclusive call do not appear. The source made the active and inactive calls. The call rests on the fitted dose curve; in most records, active means well fitted inhibition curve with a large enough effect; inconclusive means small, poorly fitted or top-dose-only effect; inactive means flat fitted curve, though single readings scatter.
On the % scale 0 is the no-effect control and ±100 the full control effect; potency means the concentration at half of the fitted maximal effect.

For `CCN(CC)CCc1nc(-c2ccccc2)no1`, the activity, negative = cell killing in test [1] (setting [2]) was -18.4% (inactive).

Take `COC(=O)c1ccccc1C(=O)c1ccc(OCCN2CCCCC2)cc1`: the Potency in test [1] (tumour line C) was 20.6 µM (active); in test [1] (tumour line D), 12.6 µM (active).

Take `CC(=O)N[C@H]1[C@H]([C@H](O)[C@H](O)CO)OC(C(=O)O)=C[C@@H]1N=C(N)N`: the activity, negative = cell killing in test [1] (setting [3]) was -18.7% (inactive); in test [1] (setting [4]), -2.37% (inactive); in test [1] (setting [5]), -22.1% (inactive); in test [1] (setting [6]), -20.3% (inactive). Besides, the outcome with astro was inactive.

For `CC(C)C[C@@H](N)C(=O)O`, the activity, negative = cell killing is 3.77% (inactive) in test [1] (setting [3]), 29.1% (inactive) in test [1] (setting [4]), 14.9% (inactive) in test [1] (setting [5]) and -0.0622% (inactive) in test [1] (setting [6]). The compound was called inactive in the test on astro.

For the compound `CN1CCCN=C1COC(=O)C(O)(c1ccccc1)C1CCCCC1` (stereo unspecified), the activity, negative = cell killing in test [1] (setting [3]) was -22.5% (inactive); in test [1] (setting [4]) it was -25.7% (inactive); in test [1] (setting [6]), -4.53% (inactive). Moreover, the Potency in test [1] (tumour line A) is 11.2 µM (active). In the test with astro, the outcome was inactive.

Turning to `CNc1c2c(nn1C)CCCC2`, the activity, negative = cell killing was -7.34% (inactive) in test [1] (setting [3]), -0.633% (inactive) in test [1] (setting [4]), -5.91% (inactive) in test [1] (setting [5]) and -14.3% (inactive) in test [1] (setting [6]). In addition, in the test with astro, the outcome was inactive.

Consider `CC(C)NC[C@@H](O)COc1ccc(CC(N)=O)cc1`, for which the activity, negative = cell killing in test [1] (setting [3]) is -18.7% (inactive); in test [1] (setting [4]), 5.31% (inactive); in test [1] (setting [5]) it was 1.1% (inactive); in test [1] (setting [6]), -9.77% (inactive). Further, the compound was classed as inactive in the test on astro.

In the case of `CC(C)CCCC(C)CCCC(C)CCCCC(C)CCCC(C)CCCC(C)C` (stereo unspecified), the activity, negative = cell killing in test [1] (setting [3]) is 2.81% (inactive); in test [1] (setting [4]), 2.23% (inactive); in test [1] (setting [5]) it was -12.7% (inactive); in test [1] (setting [6]) it was 8.73% (inactive).

For the compound `C/C=C1\[C@H]2C=C(C)C[C@]1(N)c1ccc(=O)[nH]c1C2`, the activity, negative = cell killing in test [1] (setting [3]) is -6.65% (inactive); in test [1] (setting [4]), -6.44% (inactive); in test [1] (setting [5]) it was -18.8% (inactive); in test [1] (setting [6]) it was 3.14% (inactive). In addition, the result in the test on astro was inactive.

As to `C/C(=C(\CCO)SS/C(CCO)=C(\C)N(C=O)Cc1cnc(C)nc1N)N(C=O)Cc1cnc(C)nc1N`, the activity, negative = cell killing in test [1] (setting [3]) is 0.803% (inactive); in test [1] (setting [4]), 1.23% (inactive); in test [1] (setting [5]) it was -2.85% (inactive); in test [1] (setting [6]), 0.411% (inactive).

Regarding `O=C(NCC(O)CO)c1c(I)c(C(=O)NCC(O)CO)c(I)c(N(CCO)C(=O)CO)c1I` (stereo unspecified), the activity, negative = cell killing was -7.07% (inactive) in test [1] (setting [7]), -9.85% (inactive) in test [1] (setting [8]), 1% (inactive) in test [1] (setting [9]) and -9.08% (inactive) in test [1] (setting [2]). For the same compound, in the test with astro, the outcome was inactive.

With `O=C(O)c1ccc[n+]([O-])c1`, the activity, negative = cell killing was -13.5% (inactive) in test [1] (setting [3]), 12.2% (inactive) in test [1] (setting [4]), -25.2% (inactive) in test [1] (setting [5]) and -21.7% (inactive) in test [1] (setting [6]). The compound was classed as inactive in the test with astro.

For the compound `Cc1c(NC(=O)c2cccnc2)c(=O)n(-c2ccccc2)n1C`, the activity, negative = cell killing in test [1] (setting [7]) was -4.61% (inactive); in test [1] (setting [8]), 2.25% (inactive); in test [1] (setting [9]), 12.3% (inactive); in test [1] (setting [2]), -13.1% (inactive). Besides, the compound was classed as inactive in the test with astro.

On to `CO[C@@]1(NC(=O)C(C(=O)O)c2ccc(O)cc2)C(=O)N2C(C(=O)O)=C(CSc3nnnn3C)CO[C@@H]21` (stereo partly specified), for which the activity, negative = cell killing is -17.7% (inactive) in test [1] (setting [7]), -0.689% (inactive) in test [1] (setting [8]), -3.96% (inactive) in test [1] (setting [9]) and -23.1% (inactive) in test [1] (setting [2]). Besides, the outcome with astro was inactive.

On to `CC(=O)N1C[C@H](O)C[C@H]1C(=O)O`, for which the activity, negative = cell killing is -12.7% (inactive) in test [1] (setting [3]), 12.1% (inactive) in test [1] (setting [4]), -19.6% (inactive) in test [1] (setting [5]) and -5.75% (inactive) in test [1] (setting [6]). In the test on astro, the outcome was inactive.

On to `COc1cc(O)cc(O)c1`, for which the activity, negative = cell killing in test [1] (setting [3]) was -0.182% (inactive); in test [1] (setting [4]) it was -4.84% (inactive); in test [1] (setting [5]), -38.5% (inactive); in test [1] (setting [6]) it was -3.31% (inactive). In addition, the outcome with astro was inactive.

Regarding `O=C(/C=C/c1ccccc1)OCc1ccccc1`, the activity, negative = cell killing is -5.75% (inactive) in test [1] (setting [3]), -8.15% (inactive) in test [1] (setting [4]), -17.7% (inactive) in test [1] (setting [5]) and -14.4% (inactive) in test [1] (setting [6]). The compound was classed as inactive with astro.

Consider `Cc1cccc(C(=O)O)c1O`, for which the activity, negative = cell killing in test [1] (setting [3]) is -1.64% (inactive); in test [1] (setting [4]) it was -5.93% (inactive); in test [1] (setting [5]) it was -19.5% (inactive); in test [1] (setting [6]), -18.8% (inactive). Moreover, the result with astro was inactive.

`C[C@@H]1CCC[C@H](C)N1`: the activity, negative = cell killing in test [1] (setting [7]) is -13.9% (inactive); in test [1] (setting [8]), -3.64% (inactive); in test [1] (setting [9]), -2.57% (inactive); in test [1] (setting [2]), -18% (inactive). Moreover, in the test with astro, the call was inactive.

Turning to `CN1CC(=O)NC1=N`, the activity, negative = cell killing is -7.86% (inactive) in test [1] (setting [3]), -12.2% (inactive) in test [1] (setting [4]), -16.7% (inactive) in test [1] (setting [5]) and -13.9% (inactive) in test [1] (setting [6]). The compound was called inactive in the test on astro.

Take `NC(=O)NS(=O)(=O)c1ccc(N)cc1`: the activity, negative = cell killing in test [1] (setting [3]) was -9.53% (inactive); in test [1] (setting [4]) it was 9.92% (inactive); in test [1] (setting [5]), -3.84% (inactive); in test [1] (setting [6]), 3.57% (inactive). Further, the compound was classed as inactive in the test with astro.

Consider `CC(=O)N(CC(O)CN(C(C)=O)c1c(I)c(C(=O)NCC(O)CO)c(I)c(C(=O)NCC(O)CO)c1I)c1c(I)c(C(=O)NCC(O)CO)c(I)c(C(=O)NCC(O)CO)c1I` (stereo unspecified), for which the activity, negative = cell killing in test [1] (setting [7]) is 4.37% (inactive); in test [1] (setting [8]) it was -1.18% (inactive); in test [1] (setting [9]), 15.1% (inactive); in test [1] (setting [2]) it was -9.07% (inactive). Also, the result in the test on astro was inactive.

Consider `C[C@]1(Cn2ccnn2)[C@H](C(=O)O)N2C(=O)C[C@H]2S1(=O)=O`, for which the activity, negative = cell killing in test [1] (setting [3]) was -6.98% (inactive); in test [1] (setting [4]), -15.1% (inactive); in test [1] (setting [5]) it was -24.4% (inactive); in test [1] (setting [6]) it was -1.25% (inactive). Besides, the outcome in the test with astro was inactive.
